Consider 7 compounds from PubChem BioAssay (EPA / NIEHS).

Test [1] can be described thus: ATG_CRE_CIS: Attagene CIS-FACTORIAL HepG2 Assay for human cAMP Responsive Element (CRE) binding protein 3 (AID 2282926). The conditions noted are these: HepG2 CRE cis-reporter, Attagene multiplexed mRNA; actives raise or lower the signal. A digest of the protocol:
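We dosed HepG2 cells bearing multiple cis-promoter reporter units for 24 h and measured reporter mRNA by RT-PCR with capillary electrophoresis detection. Bidirectional concentration-response fitting used DMSO as negative control.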

Test [2] has as its target CCAAT/enhancer-binding protein beta (Homo sapiens) (UniProt P17676). Kind of test: ATG_C_EBP_CIS: Attagene CIS-FACTORIAL HepG2 Assay for human CCAAT/Enhancer Binding Protein (C/EBP) beta (AID 2282927). The conditions noted are these: HepG2 Attagene cis-factorial transcription factor reporter; actives raise or lower the signal. A digest of the protocol: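 Endogenous transcription factor activity in human liver HepG2 cells is inferred from induction of a CEBPB-linked reporter mRNA. Exposure lasts 24 h; activity is fitted in both directions relative to DMSO.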

Test [3] addresses Aryl hydrocarbon receptor (Homo sapiens) (UniProt P35869). Kind of test: ATG_Ahr_CIS: Attagene CIS-FACTORIAL HepG2 Assay for human Aryl Hydrocarbon Receptor (Ahr) (AID 2282930). The conditions noted are these: HepG2 AhR cis-factorial reporter transcription; actives raise or lower the signal. A digest of the protocol:
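Transient MRTU transfection of HepG2 → 24 h compound exposure → total RNA, oligo(dT) RT → PCR, 6-FAM extension, HpaI cut → CE fluorescence. DMSO = baseline; bidirectional curve fit.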

Test [4] in a line: ATG_AP_1_CIS: Attagene CIS-FACTORIAL HepG2 Assay for human Activator Protein 1 (AP-1) (AID 2282931). The conditions noted are these: HepG2 Attagene cis-factorial AP-1 reporter mRNA; actives raise or lower the signal. In short, it runs like this: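 HepG2 cells transiently transfected with cis-element-driven reporter transcription units, dosed for 24 hours. Reporter mRNA measured by RT-PCR, 6-FAM labelling, HpaI digestion and capillary electrophoresis. Bidirectional fitting against DMSO baseline.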

The nature of test [5]: ATG_AP_2_CIS: Attagene CIS-FACTORIAL HepG2 Assay for human Activator Protein 2 (AP-2) (AID 2282932). Conditions: HepG2 AP-2 cis-reporter, Attagene transcription factor profiling; actives raise or lower the signal. In short, it runs like this: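 Step one: transient transfection of HepG2 with reporter transcription units. Step two: 24 h chemical exposure. Step three: RNA extraction, RT-PCR, labelled fragment analysis by capillary electrophoresis; DMSO serves as baseline.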

A short description of test [6]: ATG_BRE_CIS: Attagene CIS-FACTORIAL HepG2 Assay for human Bone Morphogenetic Protein (BMP) Response Element (BRE) (AID 2282933). The conditions noted are these: HepG2 BMP response element reporter, Attagene transcription factor profiling; actives raise or lower the signal. A digest of the protocol: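 After a 24 h chemical treatment, transiently transfected HepG2 cells were lysed for RNA; reporter transcripts were quantified by fluorescent RT-PCR and capillary electrophoresis, normalised to DMSO.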

Test [7] in a line: ATG_E_Box_CIS: Attagene CIS-FACTORIAL HepG2 Assay for human Enhancer Box (E-box) (AID 2282936). The conditions noted are these: HepG2 E-box cis-reporter transcription, actives raise or lower the signal. In short, it runs like this: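 DMSO served as negative control and baseline for bidirectional fitting. Human hepatoma HepG2 cells, transiently transfected with cis-reporter constructs, were dosed 24 h; reporter mRNA read by RT-PCR and capillary electrophoresis.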

Test [8] in a line: ATG_M_61_CIS: Attagene CIS-FACTORIAL HepG2 Assay for M61 Transcription Factor (Internal Marker) (AID 2282937). Conditions: HepG2 Attagene CIS-FACTORIAL M61 internal marker reporter; actives raise or lower the signal. In short, it runs like this: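 HepG2 cells transiently transfected with multiplexed cis-promoter reporter units reporting endogenous transcription factor activity, measured 24 h after dosing. Reporter mRNA quantified by RT-PCR and capillary electrophoresis; bidirectional fit against DMSO baseline.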

Test [9] can be described thus: ATG_EGR_CIS: Attagene CIS-FACTORIAL HepG2 Assay for human Early Growth Response 1 (EGR1) (AID 2282938). Conditions: HepG2 Attagene CIS-FACTORIAL EGR reporter mRNA; actives raise or lower the signal. A digest of the protocol: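 HepG2 cells transiently transfected with cis-element-driven multiplexed reporter units, dosed for 24 h. EGR1-element reporter mRNA quantified by RT-PCR, 6-FAM labelling, HpaI digestion and capillary electrophoresis; bidirectional fit versus DMSO.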

Test [10] is described as follows: ATG_ERE_CIS: Attagene CIS-FACTORIAL HepG2 Assay for Estrogen Response Element (ERE) (AID 2282940). The conditions noted are these: HepG2 ERE cis-reporter, Attagene RNA transcript; actives raise or lower the signal. In short, it runs like this:
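Measuring endogenous transcription factor output, the assay doses transfected HepG2 cells for 24 hours and quantifies reporter transcripts by fluorescent RT-PCR and capillary electrophoresis, with DMSO as baseline.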

The nature of test [11]: ATG_Ets_CIS: Attagene CIS-FACTORIAL HepG2 Assay for human Erythroblast Transformation Specific (ETS) (AID 2282941). The conditions noted are these: HepG2 ETS cis-reporter transcription, actives raise or lower the signal. A digest of the protocol: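 Human HepG2 hepatoma cells were transiently transfected with promoter-driven reporter constructs and treated for 24 hours. Reporter transcripts were quantified by RT-PCR with fluorescent primer extension; bidirectional curve fitting used DMSO as reference.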

The target of test [12] is Hepatocyte nuclear factor 3-beta (Homo sapiens) (UniProt Q9Y261). Kind of test: ATG_FoxA2_CIS: Attagene CIS-FACTORIAL HepG2 Assay for human Forkhead box A2 (FOXA2) (AID 2282942). Conditions: HepG2 cis-reporter transcription factor activity, 24 h; actives raise or lower the signal. In short, it runs like this: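 HepG2 transiently transfected with a multiplexed cis-promoter reporter library read endogenous FOXA2 activity. After 24 h compound exposure, reporter mRNA was quantified by RT-PCR, HpaI digestion and capillary electrophoresis. Bidirectional fit against DMSO.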

A short description of test [13]: ATG_FoxO_CIS: Attagene CIS-FACTORIAL HepG2 Assay for human Forkhead box O (FoxO) (AID 2282943). Conditions: HepG2 Attagene cis-reporter, FoxO element, mRNA; actives raise or lower the signal. A digest of the protocol: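 HepG2, transient MRTU transfection (cis element, endogenous TFs). Dose 24 h. TriZol RNA → oligo(dT) RT → PCR → 6-FAM primer extension → HpaI cut → CE. Gain/loss vs DMSO.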

Test [14] is described as follows: ATG_GATA_CIS: Attagene CIS-FACTORIAL HepG2 Assay for human GATA Binding Protein (AID 2282944). The conditions noted are these: HepG2 GATA cis-element reporter, Attagene multiplex mRNA; actives raise or lower the signal. A digest of the protocol: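 Measures endogenous transcription factor-driven reporter mRNA in HepG2 cells transiently carrying cis-regulated constructs. 24 h dosing; RNA via oligo(dT) reverse transcription, PCR, HpaI digestion, capillary electrophoresis; fitted relative to DMSO.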

Test [15] can be described thus: ATG_GLI_CIS: Attagene CIS-FACTORIAL HepG2 Assay for human Zinc Finger Protein GLI1 (AID 2282945). Conditions: HepG2, Attagene cis-factorial reporter mRNA, GLI element; actives raise or lower the signal. In short, it runs like this: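 Bidirectional curve fits relative to DMSO, using reporter mRNA levels from RT-PCR plus capillary electrophoresis. Cells were HepG2 transiently carrying cis-regulated reporter constructs, harvested 24 h after dosing.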

Test [16] deals with Retinoic acid receptor alpha (Homo sapiens) (UniProt P10276). Nature of the test: ATG_DR5_RAR_CIS: Attagene CIS-FACTORIAL HepG2 Assay for human Retinoic Acid Receptor Alpha (RARE), DR5 submotif (AID 2282934). Conditions: HepG2 Attagene cis-factorial RARE DR5 reporter, mRNA; actives raise or lower the signal. A digest of the protocol:
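Transient MRTU transfection of HepG2; 24 h compound treatment; TriZol RNA, oligo(dT) RT, PCR, FAM labelling, capillary electrophoresis. Bidirectional fit vs DMSO. Endogenous TF activity at DR5 RARE.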

Test [17] has as its target Transcription factor E2F1 (Homo sapiens) (UniProt Q01094). Nature of the test: ATG_E2F_CIS: Attagene CIS-FACTORIAL HepG2 Assay for human E2F Transcription Factor 1 (AID 2282935). Conditions: HepG2 Attagene cis-reporter, E2F reporter RNA transcripts; actives raise or lower the signal. A digest of the protocol: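 Total RNA from 24 h-treated, reporter-transfected HepG2 cells undergoes DNase I treatment, oligo(dT) reverse transcription, PCR and 6-FAM primer extension before capillary electrophoresis.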

The nature of test [18]: ATG_M_19_CIS: Attagene CIS-FACTORIAL HepG2 Assay for M19 Transcription Factor (Internal Marker) (AID 2282939). The conditions noted are these: HepG2 Attagene CIS-FACTORIAL M19 internal marker reporter; actives raise or lower the signal. A digest of the protocol: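 In this multiplexed cell assay, transiently transfected HepG2 reporter units report endogenous transcription-factor activity; after 24 hours of treatment, labelled reporter cDNA fragments are quantified by capillary electrophoresis and fitted bidirectionally against DMSO.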

Test [19] in a line: ATG_DR4_LXR_CIS: Attagene CIS-FACTORIAL HepG2 Assay for human Liver X Receptor (LXR), DR4 submotif (AID 2282929). Conditions: HepG2 Attagene DR4 cis-reporter, mRNA transcription; actives raise or lower the signal. A digest of the protocol:
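HepG2 cells were transiently transfected with multiple cis-regulated reporter units and dosed for 24 hours. The DR4 reporter mRNA was quantified by RT-PCR, 6-FAM labelling and capillary electrophoresis. Bidirectional fits used DMSO as baseline.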

Broadly, the AC50 is the concentration giving half of the maximal activity seen.

Active and inactive are the calls of the source. Rule for the calls: active = hit-call score of the fitted dose curve at least 0.9, where 1 is the maximum; inactive = score below 0.9.

Retinoic acid receptor alpha (Homo sapiens), sequence (P10276 whole entry, looked up): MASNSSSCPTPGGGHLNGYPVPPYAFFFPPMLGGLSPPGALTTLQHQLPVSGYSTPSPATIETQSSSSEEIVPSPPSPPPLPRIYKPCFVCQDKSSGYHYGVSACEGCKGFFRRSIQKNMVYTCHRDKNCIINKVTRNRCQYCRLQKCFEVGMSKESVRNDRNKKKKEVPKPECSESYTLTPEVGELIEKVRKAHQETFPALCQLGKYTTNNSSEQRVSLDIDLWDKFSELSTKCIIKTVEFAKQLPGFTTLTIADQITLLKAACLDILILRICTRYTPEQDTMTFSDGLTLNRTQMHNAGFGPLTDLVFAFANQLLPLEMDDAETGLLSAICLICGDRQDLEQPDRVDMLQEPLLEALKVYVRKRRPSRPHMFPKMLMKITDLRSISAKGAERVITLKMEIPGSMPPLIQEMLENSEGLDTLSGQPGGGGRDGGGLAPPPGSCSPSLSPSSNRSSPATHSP
Transcription factor E2F1 (Homo sapiens), sequence (Q01094 whole entry, looked up): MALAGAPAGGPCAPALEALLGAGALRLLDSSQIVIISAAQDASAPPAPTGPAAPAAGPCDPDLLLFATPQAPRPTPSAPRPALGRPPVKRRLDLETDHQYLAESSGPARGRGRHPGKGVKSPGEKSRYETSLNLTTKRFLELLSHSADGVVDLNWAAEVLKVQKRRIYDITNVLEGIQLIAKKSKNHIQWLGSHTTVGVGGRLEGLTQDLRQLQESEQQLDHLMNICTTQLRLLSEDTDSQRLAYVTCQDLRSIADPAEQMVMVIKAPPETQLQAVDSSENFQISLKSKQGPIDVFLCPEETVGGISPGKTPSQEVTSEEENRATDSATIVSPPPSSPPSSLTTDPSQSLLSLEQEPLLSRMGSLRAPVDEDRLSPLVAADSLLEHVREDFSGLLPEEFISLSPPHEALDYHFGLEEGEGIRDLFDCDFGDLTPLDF
Aryl hydrocarbon receptor (Homo sapiens), sequence (P35869 whole entry, looked up): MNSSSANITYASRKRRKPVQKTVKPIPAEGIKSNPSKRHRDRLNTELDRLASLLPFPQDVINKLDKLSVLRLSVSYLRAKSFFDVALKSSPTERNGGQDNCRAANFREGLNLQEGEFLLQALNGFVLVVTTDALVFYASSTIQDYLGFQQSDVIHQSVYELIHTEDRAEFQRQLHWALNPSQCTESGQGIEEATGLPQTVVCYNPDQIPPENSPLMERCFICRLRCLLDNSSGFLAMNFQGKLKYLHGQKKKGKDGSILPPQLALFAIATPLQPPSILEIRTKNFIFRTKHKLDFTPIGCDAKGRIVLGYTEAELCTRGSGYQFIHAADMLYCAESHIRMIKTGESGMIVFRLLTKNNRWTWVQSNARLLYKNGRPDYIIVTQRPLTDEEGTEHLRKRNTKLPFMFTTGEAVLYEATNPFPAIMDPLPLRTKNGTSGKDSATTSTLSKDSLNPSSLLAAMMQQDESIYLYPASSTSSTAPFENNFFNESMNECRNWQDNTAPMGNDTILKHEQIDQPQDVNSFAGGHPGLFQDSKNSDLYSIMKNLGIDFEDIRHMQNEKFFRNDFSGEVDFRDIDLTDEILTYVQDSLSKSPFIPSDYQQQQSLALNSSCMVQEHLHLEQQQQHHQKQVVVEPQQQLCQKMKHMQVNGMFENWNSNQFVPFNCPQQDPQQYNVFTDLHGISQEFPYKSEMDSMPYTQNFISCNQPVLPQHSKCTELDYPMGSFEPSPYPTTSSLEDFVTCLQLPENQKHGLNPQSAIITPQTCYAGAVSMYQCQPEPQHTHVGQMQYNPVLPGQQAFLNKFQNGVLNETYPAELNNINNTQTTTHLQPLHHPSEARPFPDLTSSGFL
Hepatocyte nuclear factor 3-beta (Homo sapiens), sequence (Q9Y261 whole entry, looked up): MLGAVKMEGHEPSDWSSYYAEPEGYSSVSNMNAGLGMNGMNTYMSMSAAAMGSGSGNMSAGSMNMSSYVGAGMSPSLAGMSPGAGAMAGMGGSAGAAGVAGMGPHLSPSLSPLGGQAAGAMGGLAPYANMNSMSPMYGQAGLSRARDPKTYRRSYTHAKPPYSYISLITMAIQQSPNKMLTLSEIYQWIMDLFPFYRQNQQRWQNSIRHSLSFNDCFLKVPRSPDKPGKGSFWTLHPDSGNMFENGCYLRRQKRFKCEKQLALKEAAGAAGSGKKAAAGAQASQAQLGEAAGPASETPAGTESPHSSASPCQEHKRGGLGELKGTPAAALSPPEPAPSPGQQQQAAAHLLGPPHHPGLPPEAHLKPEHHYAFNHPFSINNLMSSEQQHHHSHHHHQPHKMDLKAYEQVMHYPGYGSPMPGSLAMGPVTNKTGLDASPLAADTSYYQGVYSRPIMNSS
CCAAT/enhancer-binding protein beta (Homo sapiens), sequence (P17676 whole entry, looked up): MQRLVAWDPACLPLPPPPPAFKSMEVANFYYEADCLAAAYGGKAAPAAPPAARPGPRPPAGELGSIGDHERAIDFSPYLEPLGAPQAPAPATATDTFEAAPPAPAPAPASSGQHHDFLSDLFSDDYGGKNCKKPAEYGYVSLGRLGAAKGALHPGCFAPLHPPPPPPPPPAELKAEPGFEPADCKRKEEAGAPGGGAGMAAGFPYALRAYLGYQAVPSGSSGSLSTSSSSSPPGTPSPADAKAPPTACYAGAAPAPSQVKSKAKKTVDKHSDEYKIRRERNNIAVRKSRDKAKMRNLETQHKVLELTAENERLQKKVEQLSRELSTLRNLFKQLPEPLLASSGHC

On to `ClC1=C(Cl)[C@]2(Cl)[C@H]3[C@H]([C@@H]4C=C[C@H]3C4)[C@@]1(Cl)C2(Cl)Cl`, for which the compound was called inactive in test [1], in test [2], in test [3], in test [5], in [6] and in test [7]. In addition, the compound was classed as inactive in test [8], in test [11], in [12], in test [13], in test [14] and in test [15]. In addition, the AC50 in test [4] was 46.9 µM (active); in [9] it was 33.4 µM (active); in test [10], 16.1 µM (active).

Take `CCOc1cccc(C2(N3CCN(c4ccccc4)CC3)CCC(C)CC2)c1` (stereo not drawn): the call in test [1], in [2], in test [3], in test [4], in test [5] and in test [6] was inactive. The compound was called inactive in test [16], in [17], in [7], in test [8], in [9] and in test [18]. For the same compound, the result in test [10], in test [11], in [12], in test [13], in test [14] and in test [15] was inactive.

Consider `CCCCCOC(=O)c1ccccc1C(=O)OCCCCC`, for which the result in test [1], in test [2], in test [3], in [5], in test [6] and in [17] was inactive. Further, the outcome in test [7], in [8], in test [9], in test [10], in test [11] and in test [12] was inactive. For the same compound, the result in [13], in [14] and in test [15] was inactive. Further, the results for the concentration at half-maximal activity (AC50) in test [19] and in [4] were 150 µM (active) and 77.2 µM (active), respectively.

`CCN(CC)CCO`: the compound was classed as inactive in test [1], in test [2], in test [3], in test [4], in test [5] and in [6]. Moreover, the call in test [17], in test [7], in test [8], in [9], in test [18] and in test [11] was inactive. Moreover, the compound was classed as inactive in test [12], in [13], in [14] and in test [15].

Turning to `CN(C)[C@@H]1C(=O)C(C(N)=O)=C(O)[C@@]2(O)C(=O)C3=C(O)c4c(O)cccc4[C@@](C)(O)[C@H]3C[C@@H]12`, the call in [1], in test [2], in test [3], in test [4], in [5] and in test [6] was inactive. Also, the result in [17], in [7], in [8], in test [9], in [11] and in test [12] was inactive. The call in test [13], in test [14] and in test [15] was inactive.

Consider `CN(C)c1ccccc1`, for which the call in test [1], in test [2], in test [4], in test [5], in [6] and in [16] was inactive. For the same compound, the result in test [7], in test [8], in [9], in test [18], in [11] and in test [12] was inactive. Moreover, the compound was classed as inactive in test [13], in test [14] and in test [15].

In the case of `CNC(=O)Oc1cccc2c1OC(C)(C)C2`, the compound was called inactive in test [1], in test [2], in [4], in test [5], in [6] and in test [16]. Further, the result in test [7], in test [8], in test [9], in test [18], in [10] and in test [11] was inactive. Also, the compound was classed as inactive in test [12], in test [13], in test [14] and in test [15]. Moreover, the AC50 in test [3] was 65.6 µM (active).
